Measured values published in PubChem BioAssay (NCI).
Compounds without any hit were thinned out: in the full panel of roughly 83,000, 20% have a hit.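 Cells were grown in 96-well plates and exposed to the test compound at a single concentration for 48 hours; results are reported as percent growth, with values below 10 considered active.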 Activity calls are given as the source filed them.

Key:
Test in all cases: NCI-60 one-dose screen, 48 h (100 = growth as untreated, 0 = no growth, -100 = all killed)
Conditions in all cases: 10 µM unless noted
[1] = test system: HCT-15 colon
[2] = test system: HT29 colon
[3] = test system: SNB-75 CNS
[4] = test system: SNB-19 CNS
[5] = test system: U251 CNS
[6] = test system: PC-3 prostate
[7] = test system: SK-MEL-5 melanoma
[8] = test system: UACC-62 melanoma
[9] = test system: LOX IMVI melanoma
[10] = test system: SK-MEL-28 melanoma
[11] = test system: SK-MEL-2 melanoma
[12] = test system: EKVX NSCLC
[13] = test system: SN12C renal
[14] = test system: UO-31 renal
[15] = test system: TK-10 renal
[16] = test system: ACHN renal
[17] = test system: CAKI-1 renal
[18] = test system: A498 renal
[19] = test system: CCRF-CEM leukemia
[20] = test system: MOLT-4 leukemia

Measured: growth

O=C(CSc1nc2ccc([N+](=O)[O-])cc2[nH]1)Nc1ccc(Br)cc1
inactive: [1] 56.1% | [2] 75.1% | [3] 61.6% | [4] 65.6% | [5] 36.3% | [6] 44.1% | [7] 26.3% | [8] 20.8% | [9] 63.5% | [10] 54.5% | [11] 42.2% | [12] 50% | [13] 46.1% | [14] 41% | [15] 94.5% | [16] 52.6% | [17] 39.6% | [18] 30.9% | [19] 39.1% | [20] 26.6%

CC1CN=C(c2cccc(-c3ccc(-c4ccccc4)o3)c2)N1 (stereo not given)
inactive: [3] 58.7% | [4] 25.8% | [6] 11.2% | [12] 37.2% | [13] 32.2% | [15] 30.1% | [18] 25.7%
active: [1] -57.5% | [2] -43.6% | [5] -24.3% | [7] -93.3% | [8] -62.2% | [9] -85.7% | [10] -76.3% | [11] -69.7% | [14] -0.664% | [16] -21.8% | [17] 5.69% | [19] -13.4% | [20] -16.5%

CC(=O)Nc1c(Cl)cc(Cl)c2c1Cc1cc([N+](=O)[O-])ccc1-2
inactive: [1] 89.7% | [2] 81.4% | [3] 58% | [4] 99.8% | [5] 74.3% | [6] 81.2% | [7] 103% | [8] 102% | [9] 76.8% | [10] 100% | [11] 105% | [12] 59.4% | [13] 80.3% | [14] 91.1% | [15] 99.4% | [16] 82.3% | [17] 84.5% | [18] 102% | [19] 89.7% | [20] 87%

COc1cc(C(=O)C(=O)c2cc(OC)c(O)c(OC)c2)cc(OC)c1O
inactive: [1] 103% | [2] 103% | [3] 91.6% | [4] 99.8% | [5] 98.4% | [6] 112% | [7] 104% | [8] 89.8% | [9] 97% | [10] 107% | [11] 115% | [12] 104% | [13] 91.3% | [14] 98.6% | [15] 95.8% | [16] 98% | [17] 105% | [18] 92.5% | [19] 88.3% | [20] 108%

CCc1ccc(CCC(=O)Nc2ncc(Cc3ccc(Cl)cc3)s2)o1
inactive: [1] 21.9% | [4] 50.6% | [5] 22.8% | [6] 29.3% | [7] 34.6% | [8] 33.3% | [9] 47.6% | [10] 66.3% | [11] 44.1% | [12] 37.2% | [13] 44.8% | [14] 43% | [15] 60% | [16] 48.3% | [17] 31.9% | [19] 22.4% | [20] 36.5%
active: [2] 8.1% | [3] -7.87% | [18] 0.963%

COC(=O)c1c2c(n3ccc(C)cc13)C(=O)c1ccccc1C2=O
inactive: [1] 53.6% | [2] 61.5% | [3] 109% | [4] 78.3% | [5] 77.3% | [6] 48.9% | [7] 28.5% | [8] 78.3% | [9] 58.3% | [10] 99.4% | [11] 71.6% | [12] 76.3% | [13] 75.9% | [14] 41% | [15] 85.8% | [16] 56.3% | [17] 59.2% | [18] 78.3% | [19] 46.8% | [20] 51.4%

O=c1nc(Nc2nc3ccccc3s2)[nH]c(=O)c2ccccc12
inactive: [1] 99.2% | [2] 108% | [3] 76.5% | [4] 95.6% | [5] 98.6% | [6] 105% | [7] 99.6% | [8] 99% | [9] 95.7% | [10] 110% | [11] 110% | [12] 95.2% | [13] 98.6% | [14] 89.4% | [15] 119% | [16] 89.8% | [17] 85.2% | [18] 77.4% | [19] 106% | [20] 102%
